Active and inactive are the calls of the source. Unless noted, no rule for the calls is given here.
Tests used:
[1] = resazurin metabolic signal in HepG2 cells – cell-based, resazurin fluorescence, 24 h, PK04 Diversity Set, profiling panel (AID 1172); conditions: HepG2 viability, higher = more signal
[2] = budding yeast growth changes without added modifier – OD600, strain BY4716, 24 h, basal condition, primary screen (AID 1173); conditions: S. cerevisiae BY4716 growth, OD600, 24 h; higher = more signal, called active from +8 up or from −8 down
[3] = viability profiling in MM1S myeloma cells – cell-based, resazurin fluorescence, basal, 24 h, PK04 Diversity Set, profiling panel (AID 1174); conditions: higher = more signal, called active from +8 up or from −8 down;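 also: MM1S multiple myeloma cell line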
[4] = target: Dihydroorotate dehydrogenase (quinone), mitochondrial (Plasmodium falciparum (isolate 3D7)) (UniProt Q08210); experiment: inhibition of P. falciparum DHODH – biochemical, C-terminal His tag, absorbance 600 nm, primary screen (AID 1175); conditions: PfDHODH enzyme, DCIP absorbance 600 nm; higher = more signal, called active from +8 up or from −8 down;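 also: recombinant parasite enzyme with a five histidine tag at its C terminus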
Chain of Dihydroorotate dehydrogenase (quinone), mitochondrial (Plasmodium falciparum (isolate 3D7)) (Q08210 whole entry, looked up): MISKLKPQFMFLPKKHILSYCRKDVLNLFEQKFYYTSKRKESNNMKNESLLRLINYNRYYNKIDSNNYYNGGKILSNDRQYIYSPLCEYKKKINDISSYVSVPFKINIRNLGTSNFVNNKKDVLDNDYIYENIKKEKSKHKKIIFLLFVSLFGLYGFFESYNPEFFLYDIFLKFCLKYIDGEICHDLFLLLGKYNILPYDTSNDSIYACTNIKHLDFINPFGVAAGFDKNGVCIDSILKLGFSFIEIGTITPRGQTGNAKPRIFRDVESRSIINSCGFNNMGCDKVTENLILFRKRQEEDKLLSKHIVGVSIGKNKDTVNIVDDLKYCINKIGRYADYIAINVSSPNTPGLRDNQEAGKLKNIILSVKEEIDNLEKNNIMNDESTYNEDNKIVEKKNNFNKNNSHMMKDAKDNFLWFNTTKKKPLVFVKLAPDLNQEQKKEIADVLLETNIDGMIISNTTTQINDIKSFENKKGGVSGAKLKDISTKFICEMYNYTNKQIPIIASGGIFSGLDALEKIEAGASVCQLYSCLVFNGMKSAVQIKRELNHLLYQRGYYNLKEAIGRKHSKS

[5] = inhibition of PAO1 biofilm formation – strain PAO1, LB-PBS medium, absorbance 600 nm, primary screen (AID 1176); conditions: P. aeruginosa PAO1 growth/biofilm, A600, 12 h; higher = more signal
[6] = growth modulation of vineyard yeast isolate – strain RM11-1a, OD600, basal, 24 h, primary screen (AID 1177);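 also: cultures grown under basal conditions with no added stressor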; conditions: S. cerevisiae RM11-1a growth, OD600, 24 h; higher = more signal, called active from +8 up or from −8 down
[7] = growth of efflux-deficient E. coli DRC39 – strain DRC39, OD650, 24 h, E. coli filamentation inducers, primary screen (AID 1178);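 also: growth measured as culture turbidity by optical density at 650 nm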; conditions: E. coli DRC39 acrAB, higher = more signal, called active from +8 up or from −8 down
[8] = growth of efflux-deficient E. coli DRC39 – strain DRC39, OD650, 48 h, E. coli filamentation inducers, primary screen (AID 1179);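 also: screen aims at cell division blockers that make cells filament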; conditions: E. coli DRC39 delta-acrAB growth, higher = more signal, called active from +8 up or from −8 down
[9] = viability profiling in RPMI8226 myeloma cells – cell-based, resazurin fluorescence, basal, 24 h, PK04 Diversity Set, profiling panel (AID 1180); conditions: higher = more signal;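 also: RPMI8826 multiple myeloma cell line at 5000 cells per well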
[10] = target: E3 ubiquitin-protein ligase XIAP (Homo sapiens) (UniProt P98170); experiment: small molecules binding XIAP protein – biophysical, small-molecule microarray, fluorescence 635 nm, primary screen (AID 1181); conditions: higher = more signal;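 also: score merges 667 nm emission and signal to noise over triplicate slides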
Chain of E3 ubiquitin-protein ligase XIAP (Homo sapiens) (P98170 whole entry, looked up, the tested form may be a part): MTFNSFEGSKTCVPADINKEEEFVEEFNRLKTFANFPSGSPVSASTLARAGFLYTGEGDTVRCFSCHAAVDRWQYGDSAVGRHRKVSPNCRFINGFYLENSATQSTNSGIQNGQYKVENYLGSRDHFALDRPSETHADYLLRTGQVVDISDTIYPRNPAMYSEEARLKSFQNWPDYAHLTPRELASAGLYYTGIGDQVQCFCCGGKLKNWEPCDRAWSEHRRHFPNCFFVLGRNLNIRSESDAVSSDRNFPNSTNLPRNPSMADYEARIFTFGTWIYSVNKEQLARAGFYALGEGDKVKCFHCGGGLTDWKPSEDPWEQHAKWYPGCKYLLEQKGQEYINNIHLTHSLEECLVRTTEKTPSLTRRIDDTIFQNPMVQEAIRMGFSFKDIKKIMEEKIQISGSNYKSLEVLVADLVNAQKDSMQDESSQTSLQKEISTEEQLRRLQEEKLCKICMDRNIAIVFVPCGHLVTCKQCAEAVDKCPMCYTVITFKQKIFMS

[11] = tested on: XIP peptide (Xip251-270) binding; experiment: XIP fragment 251-270 binding compounds – biochemical, small-molecule microarray, fluorescence 635/667 nm, 0.1 µg/mL protein, primary screen (AID 1182); conditions: fluorescent protein binding, 635 nm, higher = more signal, called active from +8 up or from −8 down
XIP peptide (Xip251-270) = experiment: compounds binding XIP fragment 251-270 – biochemical, small-molecule microarray, fluorescence 635/667 nm, 0.5 µg/mL protein, primary screen (AID 1183); conditions: fluorescence 635 nm, higher = more signal
[12] = blood-stage malaria parasite viability loss – strain 3D7, DAPI fluorescence, 100 nL, primary screen (AID 1184);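 also: parasites grown inside human red blood cells in medium with human serum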; conditions: P. falciparum 3D7 growth, 3 d, higher = more signal
[13] = target: Homeobox protein Hox-A13 (Mus musculus) (UniProt Q62424); experiment: disruptors of Hoxa13 oligonucleotide interaction – biochemical, fluorescence polarization, labeled oligonucleotide, primary screen (AID 1185); conditions: Hoxa13:DNA binding, 15 min, higher = more signal, called active from +8 up or from −8 down
Chain of Homeobox protein Hox-A13 (Mus musculus) (Q62424 whole entry, looked up): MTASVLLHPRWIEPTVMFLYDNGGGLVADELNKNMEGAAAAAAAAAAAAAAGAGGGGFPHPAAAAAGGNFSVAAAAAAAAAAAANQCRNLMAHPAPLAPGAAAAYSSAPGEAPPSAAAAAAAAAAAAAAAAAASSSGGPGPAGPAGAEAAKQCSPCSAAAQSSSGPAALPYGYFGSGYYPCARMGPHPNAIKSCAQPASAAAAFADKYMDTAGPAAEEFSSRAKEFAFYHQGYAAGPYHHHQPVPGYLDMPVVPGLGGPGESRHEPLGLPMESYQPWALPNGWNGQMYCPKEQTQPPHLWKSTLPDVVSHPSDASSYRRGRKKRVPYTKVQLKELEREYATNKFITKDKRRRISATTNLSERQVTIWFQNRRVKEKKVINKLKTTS

[14] = blockers of DNA damage checkpoint Chk1 activation – imaging, HeLa, hydroxyurea, phospho-Chk1 antibody, percent positive cells, primary screen (AID 1186); conditions: hydroxyurea-induced phospho-Chk1 immunofluorescence imaging, higher = more signal
[15] = blockers of DNA damage checkpoint Chk1 activation – imaging, HeLa, hydroxyurea, phospho-Chk1 nuclear intensity, primary screen (AID 1187); conditions: hydroxyurea-induced phospho-Chk1 immunofluorescence imaging, higher = more signal

Compound	z-score [1]	z-score [2]	z-score [3]	composite z-score [4]	z-score [5]	z-score [6]	z-score [7]	z-score [8]	z-score [9]	composite z-score [10]	composite z-score [11]	composite z-score (XIP peptide (Xip251-270))	z-score [12]	z-score [13]	z-score [14]	z-score [15]
CN(C)C(=O)[C@@]1(Cc2ccccc2N=[N+]=[N-])COC(c2ccc(OCCCO)cc2)=N1	1.44	-4.24 (inactive)	-0.0135 (inactive)	0.369 (inactive)	-0.497 (inactive)	0.481 (inactive)	0.632 (inactive)	1.42 (inactive)	0.816	0.194	0.472 (inactive)	0.605	-1.8	-5.84 (inactive)	-0.408 (inactive)	-0.362 (inactive)
C=CCC(OC(C)=O)[C@@H]1[C@@H](N(Cc2ccc(-c3ccccc3)cc2)C(=O)c2cccc3ccccc23)c2cc(OCCCO)ccc2N1C(=O)Cc1ccc2ccccc2c1 (stereo not given in full)	0.0989	-0.456 (inactive)	-0.144 (inactive)	0.0505 (inactive)	0.374 (inactive)	-0.611 (inactive)	0.326 (inactive)	-0.299 (inactive)	-0.187	0.18	-0.366 (inactive)	0.579	-0.171	-1.26 (inactive)	-0.8 (inactive)	-0.493 (inactive)
CCOc1cc(C(O)C2C=CC3C(=O)N(C4CCCCC4)C(=O)C3N2Nc2ccc(OC)cc2)ccc1O (stereo not given)	0.182	0.0779 (inactive)	0.312 (inactive)	-0.665 (inactive)	0.698 (inactive)	0.0701 (inactive)	0.231 (inactive)	1.13 (inactive)	0.753	0.169	0.0699 (inactive)	0.486	-0.165	-3.99 (inactive)	-0.509 (inactive)	-0.813 (inactive)
COCCOC(=O)N1C(=O)[C@@]2(c3cc(C#Cc4ccc(OC)cc4)ccc31)[C@H](C(=O)NC[C@H](O)c1ccccc1)[C@H]1C(=O)O[C@H](c3ccccc3)[C@H](c3ccccc3)N1[C@@H]2c1ccc(O)cc1	-0.857	-0.11 (inactive)	-1.09 (inactive)	-0.352 (inactive)	1.34 (inactive)	0.552 (inactive)	-0.365 (inactive)	-0.736 (inactive)	-1.32	0.261	1.42 (inactive)	0.775	-0.754	-1.78 (inactive)	-0.045 (inactive)	0.126 (inactive)
CC(C)N1CC=CC23O[C@@H]4C=CCOC(=O)[C@@H]4[C@H]2C(=O)N(C(C)CO)[C@@H]3C1=O (stereo not given in full)	0.629	0.433 (inactive)	0.273 (inactive)	-0.218 (inactive)	0.578 (inactive)	-0.603 (inactive)	0.17 (inactive)	-0.155 (inactive)	0.0803	0.226	-0.409 (inactive)	0.291	0.383	-3.67 (inactive)	0.113 (inactive)	-0.0881 (inactive)
C=CC[C@@]12N=C(c3ccc(OCCCO)cc3)O[C@@H]1c1ccccc1N(CCS(=O)(=O)c1ccccc1)C2=O	0.653	0.0618 (inactive)	-1.97 (inactive)	0.0628 (inactive)	-0.251 (inactive)	0.379 (inactive)	0.907 (inactive)	1.6 (inactive)	-1.07	0.0303	2.13 (inactive)	0.767	-2.01	-2.38 (inactive)	-0.641 (inactive)	-0.295 (inactive)
CO[C@H]1O[C@H](CO)[C@@H](OC(=O)c2ccc(Br)cc2)[C@@H]2OC(=O)[C@@H](Cc3ccc4ccccc4c3)C/C=C/C[C@H](Cc3ccc4ccccc4c3)C(=O)O[C@@H]12	-0.213	-1.23 (inactive)	-0.612 (inactive)	-1.92 (inactive)	-0.649 (inactive)	-1.34 (inactive)	0.738 (inactive)	1.03 (inactive)	0.402	0.0848	1.08 (inactive)	0.266	-0.0936	-5.67 (inactive)	-0.555 (inactive)	-0.449 (inactive)
[N-]=[N+]=NCc1ccccc1[C@H]1OC(c2ccc(OCCCO)cc2)=N[C@@]1(CCS(=O)(=O)c1ccccc1)C(N)=O	0.437	-0.258 (inactive)	0.284 (inactive)	-0.136 (inactive)	0.274 (inactive)	-0.296 (inactive)	0.0575 (inactive)	-0.702 (inactive)	-0.134	0.182	1 (inactive)	0.558	-1.09	-3.46 (inactive)	0.163 (inactive)	0.0372 (inactive)
Cc1ccc(S[C@]2(C(=O)NC(C)C)CC(=O)N(C3Cc4ccccc4C3)[C@@H]2c2ccc(CO)cc2I)cc1	-0.703	-3.55 (inactive)	-3.17 (inactive)	-2.86 (inactive)	0.379 (inactive)	-0.639 (inactive)	0.525 (inactive)	0.969 (inactive)	-2.08	-0.0795	-0.325 (inactive)	0.86	-0.619	-2.24 (inactive)	0.425 (inactive)	0.191 (inactive)
CCC[C@@H]1C[C@@]1(CCC)[C@@H](NP(=O)(c1ccccc1)c1ccccc1)c1ccc(Cl)cc1	0.405	1.3 (inactive)	-0.601 (inactive)	-1.09 (inactive)	0.439 (inactive)	0.525 (inactive)	-0.919 (inactive)	-0.26 (inactive)	-0.519	-0.0374	0.337 (inactive)	-0.53	-0.908	-1.08 (inactive)	0.946 (inactive)	0.551 (inactive)
